High-throughput results: PubChem, The Scripps Research Institute Molecular Screening Center
In the library only some 2.3% were active in any assay of this set; here they are far more common.
M1 antag – blocks human M1 muscarinic receptor; P11229; CHO-K1 hM1, Fluo-8 calcium fluorescence, ACh EC80 antagonist; inhibition, % at 3 µM; actives 1.3% (n = 360,000);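 active = percent inhibition above its own plate's cutoff, namely the mean of that plate's compound wells plus 3 SD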;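 also: peak over basal fluorescence ratio during 140 s after agonist addition; 0% = ACh EC80 plus DMSO and 100% = DMSO alone without agonist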
Target sequence (P11229 whole entry, looked up): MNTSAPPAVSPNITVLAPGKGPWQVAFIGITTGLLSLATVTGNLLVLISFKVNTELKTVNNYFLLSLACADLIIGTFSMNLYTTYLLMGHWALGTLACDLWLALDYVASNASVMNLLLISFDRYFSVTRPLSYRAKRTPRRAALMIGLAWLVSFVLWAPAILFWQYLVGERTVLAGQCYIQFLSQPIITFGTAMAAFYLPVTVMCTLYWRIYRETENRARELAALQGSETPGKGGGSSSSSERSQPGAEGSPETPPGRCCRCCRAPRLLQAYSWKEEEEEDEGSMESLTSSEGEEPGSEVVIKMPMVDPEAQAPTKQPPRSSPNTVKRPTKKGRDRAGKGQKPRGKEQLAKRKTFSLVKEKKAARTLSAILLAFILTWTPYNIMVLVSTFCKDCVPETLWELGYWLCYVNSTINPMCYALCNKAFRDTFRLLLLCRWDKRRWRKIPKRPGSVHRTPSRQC
CHO-K1 Ca antag – M1 antagonist counterscreen hit in parental CHO-K1 cells; ATP-induced calcium, Fluo-8 fluorescence; inhibition, % at 3 µM; actives 0.6% (n = 360,000); AID 602250;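 active = inhibition above a per-plate cutoff, the plate's mean sample inhibition plus 3 SD, cut at about 24% in these data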;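 also: 0% = DMSO plus EC80 ATP and 100% = DMSO alone without ATP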
CHRM1 agonist – activates human CHRM1 receptor; P11229; CHO-K1 hM1, Fluo-8 calcium fluorescence, agonist mode; 0% DMSO, 100% acetylcholine EC100; activation, % at 3 µM; actives 0.33% (n = 360,000);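 active = activation above the run's mean compound activation plus 3 SD, cut at about 16% in these data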;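 also: peak over basal fluorescence ratio within a 140 s kinetic read after compound addition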
CHO-K1 Ca ag – nonselective activator or artifact in parental CHO-K1 cells; Fluo-8 calcium fluorescence; scaled to maximal ATP response, vehicle zero; activation, % at 3 µM; actives 0.48% (n = 360,000); AID 602248; in the data active = activation above about 15%;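 also: untransfected CHO-K1 host cells lacking M1 receptor as counterscreen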
M1 PAM parental – nonselective activator or artifact in parental CHO-K1 calcium assay; ATP EC20, Fluo-8 calcium fluorescence; 0% at ATP EC20, 100% at ATP max; activation, % at 3 µM; actives 0.02% (n = 360,000); AID 602247;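 active = activation above the run cutoff, the mean activation of all test compounds plus 3 SD, cut at about 40% in these data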;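 also: peak over basal fluorescence ratio in a 140 s read after ATP addition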
M1 PAM – human CHRM1 positive allosteric modulation. CHO-K1 hM1, Fluo-8 calcium fluorescence, ACh EC20; 0% = ACh EC20, 100% = maximal ACh. activation, % at 3 µM. actives 0.088% (n = 360,000). AID 588819; in the data active = activation above about 19%, passing the limit was not always enough
* = called active by the depositor.

Screening O=C(NC1CCS(=O)(=O)C1)c1cccc(S(=O)(=O)N2CCCC2)c1 (stereo not drawn) returned M1 antag -3, CHO-K1 Ca antag 1, CHRM1 agonist -7, CHO-K1 Ca ag 0, M1 PAM parental 1 and M1 PAM 9.
For CCN1CCN(c2ccc(NC(=O)c3cc4ccccc4cc3OC)cc2C)CC1 the results were M1 antag 99*, CHO-K1 Ca antag -28, CHRM1 agonist -5, CHO-K1 Ca ag 4, M1 PAM parental 22 and M1 PAM -22.
Screening CCOc1cc(C=NN=C2c3ccccc3-c3ccccc32)ccc1O returned M1 antag -11, CHO-K1 Ca antag -11, CHRM1 agonist -4, CHO-K1 Ca ag -1, M1 PAM parental 3 and M1 PAM 2.
CCCC(CCC)C(=O)Nc1ccc2c(c1)N(C(=O)CN1CCN(C)CC1)c1ccccc1CC2 was read as M1 antag 78*, CHO-K1 Ca antag -13, CHRM1 agonist -15, CHO-K1 Ca ag 0, M1 PAM parental -2 and M1 PAM -38.
For Cc1ccc(NC(=O)CN(C)C2CCCCC2)cc1Cl the results were M1 antag -6, CHO-K1 Ca antag -15, CHRM1 agonist -7, CHO-K1 Ca ag 3, M1 PAM parental -7 and M1 PAM 5.
For O=C1CN(CC(=O)Nc2ccc(SC(F)F)cc2)CCN1 the results were M1 antag 10, CHO-K1 Ca antag 27*, CHRM1 agonist -1, CHO-K1 Ca ag -1, M1 PAM parental -16 and M1 PAM -7.
Screening O=C(c1ccc(OC2CCN(C/C=C/c3ccc(F)cc3)CC2)cc1)N1CCCC1 returned M1 antag 55*, CHO-K1 Ca antag -6, CHRM1 agonist -4, CHO-K1 Ca ag 3, M1 PAM parental 12 and M1 PAM -21.
Screening CCn1ccc(C(=O)N2CCN(c3ncccn3)CC2)n1 returned M1 antag -12, CHO-K1 Ca antag -23, CHRM1 agonist -2, CHO-K1 Ca ag 1, M1 PAM parental 24 and M1 PAM 11.
For CN1/C(=C/C=C(C#N)C#N)C(C)(C)c2ccccc21 the results were M1 antag -10, CHO-K1 Ca antag -17, CHRM1 agonist 0, CHO-K1 Ca ag 1, M1 PAM parental 17 and M1 PAM 9.
`O=C(COc1ccc2ccccc2c1)Nc1ccncc1` gave M1 antag 18, CHO-K1 Ca antag 24*, CHRM1 agonist 0, CHO-K1 Ca ag 14, M1 PAM parental 0 and M1 PAM -3.
For CCN(CC)CCN1C(=O)C(=O)/C(=C(/O)c2c(C)[nH]c(C(=O)OC)c2C)C1c1ccccc1OC (stereo not drawn) the results were M1 antag 8, CHO-K1 Ca antag 31*, CHRM1 agonist -2, CHO-K1 Ca ag 0, M1 PAM parental -7 and M1 PAM 0.
Cc1cccc(C)c1NC(=O)N1CCC(c2nc3ccccc3o2)CC1 was read as M1 antag 28*, CHO-K1 Ca antag -8, CHRM1 agonist -6, CHO-K1 Ca ag 1, M1 PAM parental -8 and M1 PAM -15.
Screening O=C(Nc1ccc(Oc2ccccc2)nc1)C1CCCCN1Cc1ccc(OCCO)cc1 (stereo not drawn) returned M1 antag 1, CHO-K1 Ca antag -1, CHRM1 agonist -5, CHO-K1 Ca ag 1, M1 PAM parental 14 and M1 PAM -1.
Screening COC(=O)C1=C(C)NC(C)=C(C(=O)OC)C1C(=O)OC(C)C(=O)c1ccccc1 (stereo not drawn) returned M1 antag 22, CHO-K1 Ca antag -13, CHRM1 agonist -3, CHO-K1 Ca ag 6, M1 PAM parental 7 and M1 PAM -8.
`Cc1ccc(/C=C2\SC(=S)N(CCC(=O)NNC(=O)c3cccc(O)c3)C2=O)cc1` gave M1 antag 32*, CHO-K1 Ca antag 14, CHRM1 agonist -1, CHO-K1 Ca ag 5, M1 PAM parental 15 and M1 PAM -9.
Screening CCOc1cc(/C=N/NC(=O)CCCC(=O)NC2CCCCC2)ccc1O returned M1 antag -4, CHO-K1 Ca antag 10, CHRM1 agonist 2, CHO-K1 Ca ag 0, M1 PAM parental -2 and M1 PAM 9.
Cc1nnc(NC(=O)c2cc(-c3ccncc3)nc3c(C)cccc23)s1 was read as M1 antag 1, CHO-K1 Ca antag 14, CHRM1 agonist -1, CHO-K1 Ca ag 0, M1 PAM parental 0 and M1 PAM 4.
Screening COc1ccc(CN2C(=O)/C(=C/c3ccncc3)SC2=S)cc1 returned M1 antag -10, CHO-K1 Ca antag -1, CHRM1 agonist 4, CHO-K1 Ca ag 3, M1 PAM parental 17 and M1 PAM 24*.
`CCCn1c(=O)c(C(=O)NNC(=O)c2ccccc2Cl)c(O)c2ccccc21` gave M1 antag 10, CHO-K1 Ca antag -12, CHRM1 agonist 30*, CHO-K1 Ca ag 21*, M1 PAM parental -1 and M1 PAM -16.
Clc1ccccc1-c1ccc2nccn2c1 was read as M1 antag -8, CHO-K1 Ca antag -12, CHRM1 agonist -8, CHO-K1 Ca ag 1, M1 PAM parental 18 and M1 PAM -10.
`Cc1cc(C)cc(-c2nnc(SCC(=O)NCC3CCCO3)o2)c1` (stereo not drawn) gave M1 antag -25, CHO-K1 Ca antag -16, CHRM1 agonist 1, CHO-K1 Ca ag 0, M1 PAM parental 13 and M1 PAM 28*.
`COc1ccccc1CNC(=O)[C@H](C)NC(=O)C1CCN(C(=O)[C@@H](N)C(C)C)CC1` gave M1 antag -15, CHO-K1 Ca antag 8, CHRM1 agonist 0, CHO-K1 Ca ag -1, M1 PAM parental 6 and M1 PAM 13.
`CCN1C(=O)/C(=C\N2CCCCCC2)SC1=S` gave M1 antag 99*, CHO-K1 Ca antag 10, CHRM1 agonist -4, CHO-K1 Ca ag 1, M1 PAM parental -9 and M1 PAM -23.
For O=C(N/N=C/c1ccncc1)c1cccc(S(=O)(=O)N2CCCC2)c1 the results were M1 antag -6, CHO-K1 Ca antag -2, CHRM1 agonist -7, CHO-K1 Ca ag 1, M1 PAM parental 8 and M1 PAM 4.
Screening Cc1ccc(COn2c(-c3ccc(Cl)cc3Cl)nc3ncccc32)cc1 returned M1 antag 35*, CHO-K1 Ca antag -16, CHRM1 agonist -6, CHO-K1 Ca ag 1, M1 PAM parental 11 and M1 PAM -22.
COC(=O)c1cc(Br)c(N)cc1OC was read as M1 antag 0, CHO-K1 Ca antag -14, CHRM1 agonist -3, CHO-K1 Ca ag 0, M1 PAM parental 21 and M1 PAM 6.
